# Source: PubChem BioAssay (National Center for Advancing Translational Sciences (NCATS))
# An excerpt weighted towards active compounds, which were near 1.1% of everything screened.
# RXFP1 antag = RXFP1 (human) relaxin receptor antagonism | HEK293-RXFP1, relaxin-stimulated cAMP HTRF, 30 min; stronger effect = lower value | activity change, negative = inhibition, % at 57.5 µM | actives 0.59% (n = 350,000);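 active = activity change of -60% or lower, but not beyond a set lower limit; inconclusive = change between -60% and -40%, or beyond the set limit; inactive = change above -40%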; also: % is scaled to controls: 0 for no effect and ±100 for the full control effect
# RXFP1 agonist = RXFP1 (human) receptor agonism | Q9HBX9 | HEK293T-RXFP1 cAMP TR-FRET, 30 min; response scale: percent of porcine relaxin response, buffer zero | Potency, µM (titrated, usually from 57.5 µM), without a hit: at the highest dose activation, usual class: activators | actives 0.3% (n = 370,000) | AID 2676; active = well fitted activation curve with a large enough effect; inconclusive = small, poorly fitted or top-dose-only effect; also: potency is read from the fitted curve at half-maximal effect; % is scaled to controls: 0 for no effect and ±100 for the full control effect; nearly all actives have a fitted effect of over 60% in size
#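 cAMP rise read by TR-FRET after 30 min, 37C compound exposure (up to 58 uM) in RXFP1-transfected HEK293 cells with Ro 20174 present. EC50 from Hill-equation fits, with 29 nM porcine relaxin as 100% and buffer as basal.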
# TRPV1 ag = human TRPV1 agonism | actives 0.19% (n = 320,000) | TRPV1-expressing cells, Fluo-8 calcium influx, agonist mode | activation, % at 8.33 µM | Q8NER1; in the data active = activation above about 80%; inconclusive = between about 30% and that limit; also: 0% is about no effect
# Target sequence (Q8NER1 whole entry, looked up): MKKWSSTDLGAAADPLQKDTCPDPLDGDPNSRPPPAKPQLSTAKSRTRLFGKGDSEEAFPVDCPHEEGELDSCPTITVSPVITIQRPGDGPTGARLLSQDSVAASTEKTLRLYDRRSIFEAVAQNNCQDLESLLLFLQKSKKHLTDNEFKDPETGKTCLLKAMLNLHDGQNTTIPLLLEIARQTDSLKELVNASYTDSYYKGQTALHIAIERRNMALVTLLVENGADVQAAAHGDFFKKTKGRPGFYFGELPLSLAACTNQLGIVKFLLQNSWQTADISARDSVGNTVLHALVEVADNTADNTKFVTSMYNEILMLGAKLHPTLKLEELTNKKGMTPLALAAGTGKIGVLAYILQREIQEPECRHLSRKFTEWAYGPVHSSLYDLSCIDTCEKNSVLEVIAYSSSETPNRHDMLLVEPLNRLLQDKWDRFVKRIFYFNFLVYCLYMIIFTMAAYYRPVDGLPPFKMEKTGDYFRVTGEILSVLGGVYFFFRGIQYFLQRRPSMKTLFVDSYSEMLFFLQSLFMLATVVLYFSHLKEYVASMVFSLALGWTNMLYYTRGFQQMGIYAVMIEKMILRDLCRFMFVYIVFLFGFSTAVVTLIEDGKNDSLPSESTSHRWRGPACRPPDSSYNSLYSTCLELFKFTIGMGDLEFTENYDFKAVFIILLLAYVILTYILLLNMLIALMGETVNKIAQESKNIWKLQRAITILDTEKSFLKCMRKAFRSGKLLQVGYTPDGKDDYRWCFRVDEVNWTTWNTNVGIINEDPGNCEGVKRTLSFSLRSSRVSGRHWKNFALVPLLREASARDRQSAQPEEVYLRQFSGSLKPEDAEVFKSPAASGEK
#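 TRPV1-expressing cells were cultured overnight at 35.5C and loaded with Fluo-8 calcium dye for 40 to 90 min at room temperature. After a 10 s baseline, compound was added and calcium influx was read kinetically for 3 min (ex 480/em 520 nm).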
# gsp agonist = agonists of gsp mutant (McCune-Albright syndrome) | gsp mutant cells, cAMP HTRF, 30 min | Potency, µM (titrated, usually from 76.9 µM), without a hit: top-dose activation (cAMP increase), actives largely listed as activators | actives 0.13% (n = 340,000); active = well fitted activation curve with a large enough effect; inconclusive = small, poorly fitted or top-dose-only effect, or another doubt; inactive = no such curve, though single readings can be large or run the other way; cell line not stated here;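 also: phosphodiesterase inhibitor Ro 20-1724 added with compounds to block cAMP breakdown; potency is read from the fitted curve at half-maximal effect; nearly all actives have a fitted effect of over 60% in size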
#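 Cells stably selected in G418 were plated at 2000/well, grown 16-24 hr, then given compounds in DMSO with the PDE inhibitor […] (300 uM solution added) for 30 min at 37C; cAMP was read by HTRF.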
# TRPV1 potentiator = human TRPV1 potentiation | Q8NER1 | TRPV1-expressing cells, Fluo-8 calcium influx, capsaicin EC20 potentiation | potentiation, % at 8.33 µM | actives 0.02% (n = 320,000); in the data active = potentiation above about 80%; inconclusive = between about 30% and that limit; also: 0% is about no effect
#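 Fluo-8 calcium influx in TRPV1-expressing cells, kinetic read (ex 480/em 520 nm). Compound added and read 3 min for agonist activity, followed by capsaicin at EC20 final and 2 min further read for enhancement.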
# gsp antagonist = antagonizes gsp, the McCune-Albright syndrome mutation | gsp-mutant cells, cAMP HTRF, 30 min | actives 0.4% (n = 340,000) | Potency, µM (series often up to 76.9 µM), without a hit: top-dose activity change, negative = inhibition, most hits filed as inhibitors; calls by dose curve; cell line not stated here;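 also: intracellular cAMP measured with PDE inhibitor Ro 20-1724 present during compound exposure; potency is read from the fitted curve at half-maximal effect; % is scaled to controls: 0 for no effect and ±100 for the full control effect; nearly all actives have a fitted effect of over 65% in size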
#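 HTRF cAMP measurement after 30 min RT detection following 30 min, 37C compound treatment alongside […] (added as 300 uM solution) in G418-selected cells seeded at 2000/well and grown 16–24 h.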
# * marks the source's active call; other numbers are inactive results; ? = inconclusive; · = no result given; ! = a repeat was not active; [ ] = remark or other dose.
SMILES,RXFP1 antag,RXFP1 agonist,TRPV1 ag,gsp agonist,TRPV1 potentiator,gsp antagonist
Brc1cc2c(cc1Br)OCCOCCOCCOCCO2,-31.9,1.1%,-1.1,-3.1%[15.4 µM],-4.9,-6.1%
O=C(COc1ccc(F)cc1)Nc1ccccc1C(=O)OCc1cc(=O)n2nc(C3CC3)sc2n1,-5.3,19.8%,·,·,·,·
COc1ccc(S(=O)(=O)N2CCCCCC2)cc1C(=O)N(C)CC(=O)Nc1ccc(F)cc1,1.6,-1.0%,18.1,-0.1%[15.4 µM],1.0,4.1%
CCn1c(CN2CCCCC2)nc2cc(NC(=O)COc3cc(C)ccc3C(C)C)ccc21,-4.5,0.1%,·,·,·,·
Cc1nn(-c2ccccc2)c(OC(=O)c2ccc(Br)cc2)c1S(=O)(=O)c1ccccc1,·,-3.6%,·,·,·,·
COC(=O)C(Nc1ccccc1Cl)(c1cc(C)c(O)c(C)c1)C(F)(F)F (stereo not given),-64.1*,8.4%,13.5,?,-8.1,-7.8%
CCOC(=O)N1CCN(C(=O)CSCC(=O)Nc2nc(-c3ccc(C)cc3)cs2)CC1,0.9,0.1%,-0.8,-3.7%,?,31.6µM*
O=C(COC(=O)[C@@H]1CC(O)CN1S(=O)(=O)c1ccccc1[N+](=O)[O-])c1ccccc1 (stereo not given in full),-8.4,0.8%,-0.7,-56.2%,5.8,-1.0%
O=C(COc1cccc2ccccc12)Nc1ccc(Cl)cc1C(=O)O,-10.2,1.6%,-2.8,-13.4%,8.7,?
COc1ccc(C(=O)Oc2ccc(Br)cc2C(=S)N2CCOCC2)cc1,-67.2*,1.7%,3.7,2.9%,3.7,-17.2%
COc1cccc(C2c3c(-c4ccccc4O)n[nH]c3C(=O)N2Cc2ccco2)c1 (stereo not given),-4.6,4.7%,-2.6,-12.9%,3.5,-14.4%
COc1ccccc1N1CCN(CC(O)COc2cc(OC)c(OC)c(OC)c2)CC1 (stereo not given),7.7,·,·,·,·,·
CCCCCC(=O)N1C[C@@H](O)[C@H](n2cc(COC(=O)c3ccccc3)nn2)C[C@@H]1c1ccccc1,2.0,·,·,-69.7%,·,·
CCc1ccc(S(=O)(=O)c2nnn3c2nc(N2CCOCC2)c2sccc23)cc1,-4.1,22.2%,·,·,·,·
O=C(N/N=C/c1ccc(O)c(O)c1O)/C(=C/c1ccc([N+](=O)[O-])cc1)NC(=O)c1ccccc1,-71.3*,-0.2%,-2.5,7.6%[15.4 µM],4.4,-28.3%
COc1ccccc1/C=C/C(=O)c1c2c(c(C)[nH]c1=O)CCCC2,1.3,-1.0%,-4.9,24.7%,4.3,50.1µM*
COC(=O)c1ccc2c(=O)n(CCCCCC(=O)NCCc3ccccc3)c(=O)[nH]c2c1,-22.6,11.3%,·,·,·,·
Cn1ncc2c(N3CCN(c4ccccc4Cl)CC3)ncnc21,20.0,3.2%,·,·,·,·
O=C(NCc1ccccn1)C(=O)NCc1ccccn1,-3.5,3.7%,-14.7,3.2%,96.7*,-1.2%
COc1cc(/C=C2\SC(N)=NC2=O)ccc1OCC(=O)Nc1ccccc1C,0.0,0.0%,0.2,-0.3%,9.0,?
Cc1nc2ccc(S(=O)(=O)Nc3cccc(-c4nc5cccnc5s4)c3C)cc2s1,-27.2,2.1%,2.4,12.2%,15.7,35.5µM*
O=C(O)C1CC=C(Cl)CC1C(=O)NC1CCCCC1 (stereo not given),2.4,-0.7%,-2.3,1.5%,6.4,2.4%
c1ccc2c(c1)[nH]c1c(NCC3CCCO3)ncnc12 (stereo not given),-4.7,0.6%,21.0,-1.3%,-9.2,35.5µM*
COc1cccc(/C=c2\s/c(=C\C(=O)C(C)(C)C)[nH]c2=O)c1,-90.6*,0.4%,17.8,2.7%[15.4 µM],-6.4,-10.8%
Cc1cccc(-n2ncc(C(=O)N3CCN(Cc4ccccc4)CC3)c2C2CCN(C(=O)OC(C)(C)C)CC2)c1,-17.0,1.6%,·,·,·,·
SMILES,RXFP1 antag,RXFP1 agonist,TRPV1 ag,gsp agonist,TRPV1 potentiator,gsp antagonist
Cc1ccccc1-n1ccnc1SCC(=O)NC1CCCC1,-8.2,-0.9%,0.0,-25.7%,0.8,1.5%
CN(CC(=O)Nc1nc2ccccc2s1)S(=O)(=O)c1ccc(Br)cc1,-35.4,-5.8%,0.2,-9.6%,-1.6,39.8µM*
FC(F)Sc1ccc(Nc2ncnc3nc[nH]c23)cc1,-16.2,3.1%,82.9*,13.8%,16.6,-8.7%
CC(C)CSC1=NSC2=NC(=O)/C(=C\c3cccs3)C(=N)N12,-4.6,-0.2%,-0.4,-14.6%[15.4 µM],15.5,-12.5%
CCN(CC)S(=O)(=O)c1ccc(-c2nnc(SCC(=O)N3c4ccccc4CC3C)o2)cc1 (stereo not given),-27.4,0.6%,-0.3,0.3%,11.5,?
Cc1nc(SCC(=O)NCC2CCCO2)c2cc(-c3ccccc3)sc2n1 (stereo not given),-30.3,3.1%,8.8,11.3%,-12.8,-9.7%
COc1ccc(CCNc2oc(COc3ccc(Cl)cc3)nc2C#N)cc1OC,-64.1*,0.0%,·,·,·,·
O=S1(=O)c2ccc(Br)cc2N2CC[C@H](C2)N1Cc1ccc(Cl)cc1,·,·,·,·,·,2.4%
Cc1ccc(C(=O)Oc2ccc(Br)cc2C(=S)N2CCOCC2)cc1,-11.8,-2.5%,14.1,-8.0%[15.4 µM],1.6,-7.8%
Cc1c(CCC(=O)O)c(=O)oc2c(C)c3occ(-c4ccc(Cl)cc4)c3cc12,2.9,1.6%,-1.5,10.9%[15.4 µM],3.0,31.6µM*
Cc1cc(O)c(C(C)C)cc1NC(=S)Nc1cc(C(C)C)c(O)cc1C,-15.4,·,·,-1.4%,·,28.2µM*
Cc1ccc(C)c(N2CCN(C(c3ccc(F)cc3)c3nnc(-c4ccccc4)o3)CC2)c1 (stereo not given),-3.1,3.1%,·,·,·,·
CCOC(=O)C(=CNc1ccccc1Cl)C(=O)OCC,-7.7,-3.9%,?,-19.2%,-23.8,-20.0%
Cc1ccc(NC(=O)c2cc3c(s2)CCCC3)cc1,-22.2,1.4%,83.7*,2.5%[15.4 µM],-12.2,-21.3%
O=C1c2[nH]nc(-c3ccccc3O)c2C(c2ccccc2)N1Cc1ccco1 (stereo not given),-6.8,-1.0%,1.7,-31.1%,4.6,?
Cc1cccc(C(=O)NC(=S)NNC(=O)c2cccs2)c1,13.6,-0.6%,?,0.2%,-26.8,9.5%
Cc1ccc2c(c1)c1c(n2CC(O)CNC2CCCC2)CCCC1 (stereo not given),-81.5*,-0.5%,6.5,4.3%,22.9,-6.4%
O=C(c1ccncc1)c1ccc(N2CCN(C3CC(=O)N(Cc4cccs4)C3=O)CC2)cc1 (stereo not given),-7.6,3.3%,7.2,-6.0%,3.8,35.5µM*
CCc1ccc(Nc2nnc(SC3CCOC3=O)s2)cc1 (stereo not given),4.5,-1.1%,82.3*,1.9%,1.8,-3.2%
CN(C)CCCNc1cc(C(C)(C)C)nc2c(-c3ccccc3)cnn12,-60.5*,-0.1%,7.3,?,2.0,0.8%
